Assay outcomes (PubChem)
ELG1 DNA repair – inhibitors of ELG1-dependent DNA repair in HEK293T cells | AID 504467 | 330,000 tested, 2.3% active | Potency, µM (titrated, usually from 46.1 µM), for the others: top-dose activity change, negative = inhibition, actives largely listed as inhibitors | HEK293T ELG1-luciferase reporter, luminescence, 16 h; DNA damage induced by 5-fluorouridine; note: % is set by controls: 0 for no effect and ±100 for the full control effect; nearly all actives have a fitted effect of over 55% in size
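Luminescence from the luciferase reporter, measured 30 min after ONE-Glo reagent at room temperature, was the read-out. Beforehand, 2,000 cells per well were exposed for 16 hr at 37 °C to 5-fluorouridine together with compound or vehicle.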
FLuc modulator – counter-screen for miR-21 project: firefly luciferase inhibitors or activators. purified FLuc, Km substrates, luminescence inhibition. P08659. AID 588342. Potency, µM (titrated, usually from 57.5 µM), inactives show top-dose activity change, negative = inhibition, actives largely listed as inhibitors. 360,000 tested, 6.9% active;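 note: plate controls were vehicle for no effect and reference inhibitor for full effect; nearly all actives have a fitted effect of over 55% in size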
Target sequence (P08659 whole entry, looked up): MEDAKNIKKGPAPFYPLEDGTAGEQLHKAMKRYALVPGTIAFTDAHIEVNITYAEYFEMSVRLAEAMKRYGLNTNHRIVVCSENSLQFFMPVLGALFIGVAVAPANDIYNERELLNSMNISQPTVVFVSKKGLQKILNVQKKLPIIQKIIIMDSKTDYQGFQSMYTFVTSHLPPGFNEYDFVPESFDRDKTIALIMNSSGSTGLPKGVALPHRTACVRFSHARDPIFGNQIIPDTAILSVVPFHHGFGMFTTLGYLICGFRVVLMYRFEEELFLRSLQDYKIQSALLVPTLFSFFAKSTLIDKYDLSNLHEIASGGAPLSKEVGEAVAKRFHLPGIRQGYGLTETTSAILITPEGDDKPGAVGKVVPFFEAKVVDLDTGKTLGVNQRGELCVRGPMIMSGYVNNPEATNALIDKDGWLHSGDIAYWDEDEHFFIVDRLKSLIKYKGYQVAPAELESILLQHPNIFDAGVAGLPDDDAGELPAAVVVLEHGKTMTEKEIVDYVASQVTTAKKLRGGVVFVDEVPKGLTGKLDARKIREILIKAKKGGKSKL
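Biochemical qHTS of compounds, final roughly 60 µM downward over six points, against 10 nM purified firefly luciferase using Km concentrations of substrates (10 uM D-luciferin, 10 uM ATP) in Tris acetate pH 7.5 buffer; luminescence output.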
NPC1 prom act – NPC1 promoter activation; AID 485313; Huh7 NPC1 promoter luciferase reporter, 24 h; Potency, µM (series often up to 9.22 µM), for the others: at the top dose activation, most hits filed as activators; 320,000 tested, 2.4% active; note: % of control where 0% means no effect; nearly all actives have a fitted effect of over 60% in size
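Compounds in DMSO were transferred onto Huh7 NPC1-luciferase reporter cells pre-incubated 2 h; after 24 h at 37 °C, Amplite reagent was dispensed and luminescence recorded 10 min later.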
ELG1 genotoxic – inducers of genotoxicity in HEK293T ELG1-luciferase cells; HEK293T ELG1-luciferase reporter, luminescence, 16 h; Potency, µM (series often up to 46 µM), without a hit: at the highest dose activity change, positive = activation, most hits filed as activators; 330,000 tested, 1.3% active; note: % of control where 0% means no effect; nearly all actives have a fitted effect of over 60% in size
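Genotoxicity was scored as increased ELG1-luciferase reporter signal, measured by ONE-Glo luminescence (30 min, room temperature). Compound or vehicle exposure of the HEK293T reporter cells lasted 16 hr at 37°C.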
Rab9 prom act – Rab9 promoter activation; Huh7 Rab9 promoter-luciferase reporter, luminescence, 24 h; Potency, µM (series often up to 9.22 µM), inactives show at the top dose activation, negative = inhibition, actives largely listed as activators; 320,000 tested, 2.8% active; AID 485297; note: % of control where 0% means no effect; nearly all actives have a fitted effect of over 60% in size
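Using Huh7 cells stably transfected with Rab9 promoter–luciferase, compounds were incubated 24 h at 37 °C, 5% CO2; luciferase luminescence was read 10 min after reagent addition.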
SMN2 splice up – increases expression of the SMN2 splice variant | HEK293 SMN2-luciferase splicing reporter, luminescence, 30-36 h | Potency, µM (doses to about 46.1 µM), without a hit: at the top dose activity change, positive = activation, usual class: activators | 210,000 tested, 2.8% active | AID 1458; note: % of control where 0% means no effect; nearly all actives have a fitted effect of over 55% in size
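qHTS luciferase splicing reporter: luminescence rises when SMN2 exon 7 is included in transfected HEK293 cells. Compound exposure lasted 30-36 h at 37C, with 4.5 mM final sodium butyrate as control, followed by a ONE-Glo read.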
* marks the source's active call; other numbers are inactive results; ? = inconclusive; . = no result shown; [ ] = another dose, or the depositor's remark. Hits are enriched below; roughly 9.4% of the tested compounds scored in any of these assays. Calls come from the whole dose curve; as a rule, active = well fitted curve in the direction sought with a large enough effect; inconclusive = small, poorly fitted or top-dose-only effect, or another doubt; inactive = no such curve, though single readings can be large; an effect the other way counts as inactive or inconclusive. Potency is the fitted concentration of half-maximal effect.

SMILES	ELG1 DNA repair	FLuc modulator	NPC1 prom act	ELG1 genotoxic	Rab9 prom act	SMN2 splice up
Cc1cc2ccccc2n1CCNC(=O)c1cccs1	?	21µM*	?	?	?	-29%
Cc1cccc(NC(=O)CN2C(=O)c3cccc4cccc2c34)c1C	.	1%	.	.	.	-11%
Clc1cccc(-c2nnc(-c3ccccc3)o2)c1	?	1.5µM*	1.4µM*	1.2µM*	0.89µM*	13µM*
Cc1ccc(NP(=O)(c2ccc(N(C)C)cc2NC(=O)c2cccs2)N2CCOCC2)cc1Cl (stereo not given)	16µM*	?	0%	-1%	-2%	14%
COc1cccc(C(=O)Nc2ccc(C(=O)c3ccccc3)cc2)c1	-6%	?	7%	8%	-3%	.
CSc1cccc(NC(=O)c2cnn3ccccc23)c1	?	4.3µM*	2.5µM*	?	2µM*	.
O=C(Cn1c(=O)c(CNc2ccccc2)cc2cc3c(cc21)OCCO3)Nc1ccccc1Cl	.	-7%	.	.	.	.
O=c1c2sc3ccccc3c2n(Cc2cccc(Cl)c2)c(=O)n1Cc1ccccc1	.	-7%	.	.	.	0%
COc1cccc(/C=C2\C(=O)C(=O)c3ccccc32)c1	?	21µM*	-2%	4%	-3%	16%
CCOC(=O)CSc1nnc(-c2ccc(OC)cc2)o1	.	17µM*	.	.	.	0%
Cc1cc(-n2c(C)nc3ccccc3c2=O)ccc1NC(=O)c1ccc(C)c([N+](=O)[O-])c1	.	-14%	.	.	.	.
Oc1ccc(Nc2ncnc3c2oc2ccccc23)cc1	?	15µM*	?	?	?	.
Cc1cccn2c(=O)c(C(=O)NC(C)c3ccccc3)c(O)nc12 (stereo not given)	.	-2%	.	.	.	-36%
COc1cc(OC)c(NC(=O)c2csc3c2CCC(C)C3)cc1Cl (stereo not given)	.	?	.	.	.	16%
O=C(Nc1ccc2oc(-c3ccccc3)nc2c1)c1ccc2c(c1)OCCO2	?	5.4µM*	0%	-11%	18%	-46%
Cc1ccc(NC(=O)c2cc(C)on2)cc1	?	6.7µM*	1.4µM*	?	1.4µM*	.
COC(=O)c1cc(Cl)c(NC(=O)c2cc3ccccc3o2)cc1OC	2%	-6%	?	0%	1.8µM*	5%
O=C(NCCc1ccccc1)c1ccncc1	?	?	29%	?	3.5µM*	8%
c1ccc2c(c1)Cn1c-2nc2ccccc21	?	6µM*	1.4µM*	?	1.1µM*	10µM*
Cc1c(C(=O)NCc2ccc(Cl)cc2)sc2nc3n(c(=O)c12)CCC3	.	-11%	.	.	.	.
COc1ccc(-c2csc(N(C)C(=O)c3cccs3)n2)cc1	?	6µM*	?	15%	2.5µM*	.
O=c1c2ccccc2nnn1CSc1ccccc1	?	1.9µM*	1µM*	?	0.56µM*	7.9µM*
O=c1c2ccccc2nc(COc2ccccc2)n1/N=C/c1cc([N+](=O)[O-])ccc1O	-21%	19µM*	12%	0%	11%	-37%
Cc1cc(C)cc(OC(=O)c2cc(-c3ccc4c(c3)OCCO4)on2)c1	.	-29%	.	.	.	.
O=c1c2cc3c(cc2n(Cc2ccccc2)c(=O)n1Cc1nc(-c2ccccc2)no1)OCO3	.	-1%	.	.	.	.
SMILES	ELG1 DNA repair	FLuc modulator	NPC1 prom act	ELG1 genotoxic	Rab9 prom act	SMN2 splice up
COc1ccc(N2CC(NC(=O)c3ccc(S(=O)(=O)N4CCOCC4)cc3)CC2=O)cc1OC (stereo not given)	.	-5%	.	.	.	.
CC(=O)Nc1cccc(NC(=O)COc2ccccc2C)c1	18%	15µM*	13%	1%	12%	.
CN1CCN(c2ccc(NC(=O)c3cccs3)cc2)CC1	?	12µM*	3.2µM*	?	0.56µM*	11µM*
CCOC(=O)N1CCC(NC(=O)c2cc3sccc3n2CC)CC1	-8%	-7%	0%	3%	2%	-13%
Cc1ccc(-n2ncc(C(=O)NCCc3ccsc3)c2C2CCN(C(=O)OC(C)(C)C)CC2)cc1C	.	0%	.	.	.	.
COc1ccc(NC(=O)C2CCN(S(=O)(=O)c3cccc(-c4noc(C)n4)c3)CC2)cc1OC	.	-9%	.	.	.	.
O=C(NCc1ccco1)C1CCN(c2nc3ccccc3n2Cc2ccc(F)cc2)CC1	18µM*	1%	-1%	-11%	-10%	-13%
CCOC(=O)N1CCC(NS(=O)(=O)c2ccc(C)cc2)CC1	?	4%	0%	-4%	-10%	.
COc1ccc(S(=O)(=O)c2c(O)c3ccc(C(=O)Nc4cccc(F)c4)cc3[nH]c2=O)cc1	0%	?	2%	1%[9.26 µM]	-1%	.
O=C(Nc1ccc(N2CCOCC2)c(S(=O)(=O)Nc2ccccc2Cl)c1)c1ccccc1	18µM*	-2%	1%	-10%	-3%	.
CCOC(=O)N/N=C/c1c(F)cccc1F	?	?	9%	13%	14%	?
CCN(CC)c1ccc(C(=O)O)cc1	3%	5%	0%	2%	-4%	1%
CCOc1cc(C(N)=O)cc(OCC)c1OCC	2%	2%	3%	-1%	-8%	-11%
CCOC(=O)CSc1nc2sc3c(c2c(=O)n1Cc1ccccc1)CCC(C(C)(C)C)C3 (stereo not given)	.	3%	.	.	.	-15%
CC(=O)C1=C(c2ccc(Br)cc2)C(=O)c2ccccc2C1=O	3.7µM*	5%	-30%	-9%	-35%	-109%
O=C(O)c1ccc2c(c1)C(=O)N([C@H](Cc1ccc(-c3ccccc3)cc1)C(=O)O)C2=O	.	-6%	-2%	.	0%	.
O=c1[nH]c2ccccc2nc1Cc1ccccc1	-8%	0%	1%	0%	5%	2%
CCc1ccccc1NNC(=O)c1cc(C)on1	3%	-1%	1%	8%	9%	.
COc1ccc(N=Cc2[nH]c3ccccc3c2O)cc1	?	2.1µM*	8%	13%	?	?
Cc1csc2nc(CNC(=O)c3ccco3)cn12	?	17µM*	?	18µM*	?	20µM*
NC1=NC(=Nc2ccc(S(N)(=O)=O)cc2)c2ccccc21	?	-4%	-6%	6%	-7%	.
O=C(Nc1ccc([N+](=O)[O-])cc1)Nc1nc(-c2ccc(Cl)s2)cs1	10µM*	-1%	-40%	-8%	-47%	-73%
COC(=O)/C=C1\C(=O)N(c2nc3ccc(OC)cc3s2)C(=S)N1c1ccc(F)cc1	?	1%	2%	1%	2%	16%
Cc1cc(N)n2ncc(-c3cccc(Br)c3)c2n1	?	15µM*	?	16µM*	2.8µM*	22%
O=C(/C=C/Nc1cccc(C(F)(F)F)c1)c1ccco1	?	11µM*	21%	?	?	?
O=[N+]([O-])c1ccc2nc(-c3ccccc3)n(OCc3ccc(Cl)cc3)c2c1	22%	?	2%	0%	5%	-22%
CCCN1C(=O)C(=O)N(CC(=O)c2cc(C)n(C3CC3)c2C)C1=O	?	?	2.8µM*	?	1.4µM*	.
